# Inconclusive results are not listed. Values without a mark were called inactive. The call rests on the fitted dose curve; in most records, active means well fitted cell-killing curve with a large enough effect in the repeat runs; inconclusive means weak or mixed curves, or effect the other way; inactive means flat fitted curve, though single readings scatter.
# Test: cAMP Responsive Elements (CRE) small molecule antagonists, cell-based qHTS assay: qHTS cell viability counter screen (AID 2060913); further: nearly all actives have a fitted effect of over 40% in size
# Settings: CRE-bla HEK293T viability, CellTiter-Glo luminescence, 5 h; series mostly up to 92.4 µM; viability change, negative = cytotoxic: at the top concentration
# Summary of the method: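 Cytotoxicity read in the same wells as the CRE-bla HEK293T antagonist assay: after 3 h compound with 0.25 uM NKH477 final and 2 h beta-lactamase substrate, CellTiter-Glo luminescence measured.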
# On the % scale 0 is the no-effect control and ±100 the full control effect.
row,Compound,"viability change, negative = cytotoxic"
1,CCCCCCCC/C=C\CCCCCCCC(=O)OCCCC,-0.67% [at 18.9 µM]
2,C=CCCCCCCCCC=O,4.31%
3,CCCCCCCCCCCCCCCC(=O)OCC,3.46%
4,CCN(Cc1cccnc1)C(=O)c1cccc(Cl)c1[C@]1(C)C(=O)N(Cc2ccc(OC)cc2OC)c2ccc(Cl)cc21,-5.42%
5,CCC(C)(Oc1ccc(C2(c3ccc(OC(C)(CC)C(=O)O)cc3)CCCCC2)cc1)C(=O)O (stereo unspecified),3.75% [at 42.5 µM]
6,CC(C(=O)O)c1ccc(C(=O)c2cccs2)cc1 (stereo unspecified),1.03% [at 42.5 µM]
7,CC(=O)OCC(C)C,3.77%
8,O=c1cc(O)c(Cl)c[nH]1,9.78% [at 42.5 µM]
9,Nc1ccccn1,-18.9%
10,CC1=CC[C@H](C(C)C)C=C1,-0.043%
11,CC[C@H](C)[C@@H](C(=O)O)n1sc2ccccc2c1=O,-1.23%
12,CC(=O)OC/C=C(/C)CCC=C(C)C,1.95%
13,O=C(O)C(=O)Cc1ccccc1,9.83%
14,CN(C)CCCSc1ccccc1NC(=O)/C=C/c1ccccc1,-4.75% [at 42.5 µM]
15,CC1CC(O)CC(C)(C)C1 (stereo unspecified),-5.46%
16,CCCCCCCC#N,1.94%
